The structures appear in SMILES notation. Hit rate of the full screen: of about 190,000 compounds, about 1,300 (0.68%) were called active. Cut-off read from the data, not from the text of the source: active = inhibition above about 50%; inactive = the rest. What follows is part of a selection rich in actives, with near analogues and random picks from the rest.

This assay deals with Mannose-6-phosphate isomerase (Homo sapiens) (UniProt P34949). Kind of assay: human PMI inhibitors, high substrate, primary screen, biochemical, fluorescence intensity, high mannose 6-phosphate (AID 1220). As to conditions: recombinant PMI enzyme, coupled fluorescence intensity; at 20 µM; stronger effect = higher value.
Sequence of Mannose-6-phosphate isomerase (Homo sapiens) (P34949 whole entry, looked up): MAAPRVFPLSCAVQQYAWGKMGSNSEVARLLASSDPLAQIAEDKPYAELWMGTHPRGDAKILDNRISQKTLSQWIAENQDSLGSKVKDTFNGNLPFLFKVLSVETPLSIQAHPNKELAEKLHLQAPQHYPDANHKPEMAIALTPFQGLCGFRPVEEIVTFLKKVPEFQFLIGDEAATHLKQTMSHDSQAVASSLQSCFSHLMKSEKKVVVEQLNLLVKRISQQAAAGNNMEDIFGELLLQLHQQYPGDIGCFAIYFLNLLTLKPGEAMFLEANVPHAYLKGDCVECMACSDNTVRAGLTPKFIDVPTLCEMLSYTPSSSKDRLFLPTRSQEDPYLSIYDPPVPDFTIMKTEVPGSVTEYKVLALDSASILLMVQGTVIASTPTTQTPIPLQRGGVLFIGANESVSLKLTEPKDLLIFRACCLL
For the molecule `O=C(O)c1ccc(NC2=C/C(=N/S(=O)(=O)c3ccccc3)c3ccccc3C2=O)cc1`, the inhibition was -34.1% (inactive).
`O=C1c2ccccc2C(=O)c2c1ncn2-c1ccccc1`: the inhibition is 59.1% (active).
For `COc1cccc(=O)c2c(C)n(C)c(C)c12` the value was -5% (inactive).
Take `CCN1C(=O)/C(=C\N2CCCCCC2)SC1=S`: the inhibition is 7% (inactive).
For `COc1ccc(NC(=O)NS(=O)(=O)c2ccc(C)cc2)c(OC)c1` the value was 57.2% (active); for `CCOC(=O)C1(Cc2cccc(F)c2)CCN(C(=O)C2CCCO2)CC1` (stereo unspecified), -13.3% (inactive); for `NC(=O)CSc1cn(Cc2ccc(F)cc2)c2ccccc12`, 12.6% (inactive).
For `O=C(Nc1ccc(N2CCOCC2)cc1)c1ccccc1SCC(=O)N1CCCC1` the value was 4.1% (inactive); for `COc1cc(C)c(Cl)cc1S(=O)(=O)NCCCN1CCOCC1`, 2% (inactive).
For `Cc1nnc(NC(=O)Oc2ccccc2)s1` the value was 4.4% (inactive); for `Cc1ccc2nc(-c3cccnc3)c(Nc3ccccc3C)n2c1`, 4.7% (inactive); for `COc1ccc([N+](=O)[O-])cc1N(CC(=O)NC1CCCC1)S(C)(=O)=O`, -1.4% (inactive).
In the case of `Cc1c(Cc2ccccc2)c(=O)oc2c(CN(C)C)c(O)c(Cl)cc12`, the inhibition was 7.5% (inactive).
For `CCOC(=O)C1(CCc2ccccc2)CCN(Cc2ccc(OC)cc2)CC1` the value was 3.3% (inactive); for `Cc1ccc2cc(CCNC(=O)c3ccc(C)c([N+](=O)[O-])c3)c(=O)[nH]c2c1`, -17% (inactive).
For `Cc1cccnc1CCNC(=O)CCc1nnc(CCc2ccccc2)o1` the value was 17.7% (inactive).
For `CCCCNc1nc(CC)c2c(c1C#N)CCCC2` the value was -5.9% (inactive).
As to `O=c1[nH]n(-c2ccccc2)c(=O)c2ccccc12`, the inhibition was -0.9% (inactive).
Take `Cn1cc(C(c2ccccn2)c2cn(C)c3ccccc23)c2ccccc21`: the inhibition is -0.8% (inactive).
Next, `C=CCN(CC=C)C(=S)Nc1ccc2nsnc2c1`: 55.3% (active); `COc1cccc(NC2=NC3(CCCCC3)N=C(N)N2)c1`: -6.8% (inactive); `Nc1nc(-c2ccc(Cl)cc2)c(S(=O)(=O)c2ccccc2)s1`: -1.5% (inactive).
Next, `CCC(=O)NC(=S)Nc1cccc(NC(=O)c2ccco2)c1`: 9.6% (inactive).
For `CC(=O)N1CCN(CC(=O)Nc2cc(S(=O)(=O)N3CCOCC3)ccc2C)CC1` the value was 2% (inactive); for `Cc1cc(C)nc(NS(=O)(=O)c2ccc(Br)s2)c1`, 42.1% (inactive); for `Cc1ccc2cccnc2c1N`, 70.5% (active).
Consider `CCOC(=O)/C(C#N)=C/c1cc2ccc(C)cc2nc1Cl`, for which the inhibition is 21.5% (inactive).
For `O=C(c1sc2ccccc2c1Cl)N(Cc1ccccc1Cl)C1CCS(=O)(=O)C1` (stereo unspecified) the value was 1.4% (inactive); for `CC(=O)Cc1cc(O)c2ccccc2c1OC(=O)c1ccccc1`, 68.6% (active); for `O=c1oc2ccccc2cc1-c1cn2ccccc2n1`, -4.7% (inactive).
Next, `CCN(CC)P(=O)(Nc1ccccc1Br)c1ccc(N(C)C)cc1NC(=O)c1ccco1` (stereo unspecified): 16.4% (inactive).
Consider `COCCNC(=O)c1ccc2c(c1)NC(=O)CS2`, for which the inhibition was 53.7% (active).
Next, `N#C/C(=C\c1ccncc1)C(N)=O`: 17.1% (inactive); `CCOC(=O)c1c(NC(=O)c2c(C(=O)O)cccc2[N+](=O)[O-])sc(C)c1C`: 8.7% (inactive); `CCOC(=O)C1CCN(C(=S)Nc2cc(C)ccc2C)CC1`: 7.3% (inactive).
Next, `Clc1ccc(-c2ccc(/C=N/Nc3cc(N4CCOCC4)nc(N4CCOCC4)n3)o2)cc1`: 54.5% (active); `Cc1ccc(/C=C2\C(=O)ON=C2c2ccccc2)o1`: 5.3% (inactive); `OC1CCCN(Cc2cn(Cc3ccccc3)nc2-c2cc3ccccc3o2)C1` (stereo unspecified): 15.3% (inactive).
Next, `CCOc1ccc2[nH]c(=O)c(CN(CCO)C(=O)c3ccccc3F)cc2c1`: -1% (inactive); `COc1ccc([N+](=O)[O-])cc1COc1cc(C)cc2oc(=O)cc(-c3ccccc3)c12`: 58% (active); `N=C(N)Cc1ccccc1Sc1ccccc1`: -7.9% (inactive).
Consider `O=C(Nc1ccccc1N1CCOCC1)C1Cc2ccccc2CN1C(=O)c1ccco1` (stereo unspecified), for which the inhibition was -3.5% (inactive).
Consider `CCOC(=O)Cc1csc(SCC(=O)NC2CCCC(C)C2C)n1` (stereo unspecified), for which the inhibition is -3.7% (inactive).
As for `N#C/C(=C/c1ccc(N2CCOCC2)o1)c1ccc(Br)cc1`, the inhibition is 50.4% (active).
For `CCN(CC)c1ccc(N=Cc2ccc([N+](=O)[O-])o2)cc1` the value was 59.7% (active).
For `O=C(Nc1cccc(NC(=O)c2ccc3c(c2)OCO3)c1)c1ccccc1` the value was 6.5% (inactive).
Next, `COc1ccc2nc(NC(=O)Nc3ccccc3)sc2c1`: 15.5% (inactive); `Cc1ccc2oc(=O)c(/C=C(\O)CC(C)C)nc2c1`: 10.4% (inactive); `COC1=C(Nc2ccc(C)cc2)C(=O)c2ccccc2C1=O`: -3.1% (inactive).
As for `Cc1ccc(/C=C/C(=O)Nc2ccc(N(C)C)cc2)o1`, the inhibition was 27.9% (inactive).
Turning to `CC1CCC(C(C)C)C(OC(=O)COC(=O)c2cc(O)ccc2N)C1` (stereo unspecified), the inhibition was 59.5% (active).
Consider `COc1ccc2c(c1O)-c1ccccc1CCN(C)C2`, for which the inhibition is 7.3% (inactive).
`CCOC(=O)N1CCN(c2cccc(C)c2C)CC1`: the inhibition was -11.4% (inactive).
Take `Cc1cc(C)n(C(=O)CSc2nnc(SCC(=O)n3nc(C)cc3C)s2)n1`: the inhibition is -11.7% (inactive).
For `O=C(c1ccc(C(=O)N2CCOCC2)s1)N1CCOCC1`, the inhibition was -3.8% (inactive).
For `COc1ccc2c(c1)C(=O)/C(=C/C=C/c1ccccc1)CC2` the value was 33.4% (inactive).
Consider `COCCNC(=O)c1c(N)n(-c2cccc(C)c2)c2nc3ccccc3nc12`, for which the inhibition is 25.9% (inactive).
Next, `Cc1cccc(N2CCC(N3CCN(C4CCCCC4)C(CCO)C3)CC2)c1C` (stereo unspecified): 22.8% (inactive); `COc1ccc([C@H](C)NC[C@H](O)c2ccc(O)c(NC=O)c2)cc1`: 10.4% (inactive).
For `Oc1ccc(Br)cc1C=Nc1ccc(Cl)cc1` the value was 13.7% (inactive).
In the case of `CCOc1ccc(C(NC(=O)/C=C/c2ccco2)c2ccc(OC)c(OC)c2)cc1` (stereo unspecified), the inhibition is 10.3% (inactive).
Consider `C=CCC1(O)C(=O)N2C(=C1C(=O)N1CCOCC1)c1ccccc1CC2(C)C` (stereo unspecified), for which the inhibition was -1.7% (inactive).
`COC(=O)Nc1sc2c(c1C(N)=O)CCC(C)C2` (stereo unspecified): the inhibition was 59.6% (active).
For `O=C(NNc1cc(N2CCOCC2)nc(N2CCOCC2)n1)c1ccc(Cl)c(Cl)c1` the value was 48.8% (inactive).
Next, `Nc1c(C(=O)Nc2ccccc2)sc2nc(-c3ccco3)ccc12`: 15.1% (inactive); `COc1ccc(CN2C(=O)Cc3c2nc(N)c2c(N)nc(N4CCCCC4)c(C#N)c32)cc1`: 37.8% (inactive); `COc1ccc2c(c1)CC/C(=C/c1cc(OC)c(OC)c(OC)c1)C2=O`: 52.2% (active).
On to `CCOC(=O)c1c(C)[nH]c2ccc(O)cc12`, for which the inhibition is 6% (inactive).
Next, `O=C(Nc1ccccc1OC(F)F)c1ccccc1`: 9.2% (inactive); `COc1ccccc1NC(=O)NCC(c1ccco1)N1CCCCC1` (stereo unspecified): 0.2% (inactive).
Next, `O=C1NC(c2ccc(-c3ccccc3[N+](=O)[O-])o2)C(C(=O)c2ccc(Cl)cc2)C(O)(C(F)(F)F)N1` (stereo unspecified): 50.3% (active); `Cc1ccc(C(C)C)c(OC(=O)/C=C/c2ccccc2)c1`: 6.5% (inactive); `O=C(/C=C/c1cccc(OCc2ccccc2)c1)c1cccnc1`: -18.2% (inactive).
For `CCOc1ccccc1NC(=O)C1CCN(S(=O)(=O)c2c(C)noc2C)CC1` the value was 2.7% (inactive).
With `CC(C)N1CCN(Cc2ccsc2)CC1CCO` (stereo unspecified), the inhibition was 5.4% (inactive).
Next, `Cc1[nH]c2c(C)cccc2c1CCNC(=O)c1ccc2c(c1[N+](=O)[O-])C(=O)c1ccccc1C2=O`: 55.5% (active).
On to `COc1ccc(CCn2nnnc2C(CC(C)C)N2CCN(c3ncccn3)CC2)cc1OC` (stereo unspecified), for which the inhibition is 7.5% (inactive).
Next, `O=C(/C=C/c1cccs1)NC1CCS(=O)(=O)C1` (stereo unspecified): 54.7% (active).
For `O=C(COc1ccc([N+](=O)[O-])cc1)NCc1ccncc1` the value was -2.2% (inactive); for `Cc1cc(C)nc(N2N=C(C(C)(C)C)CC2=O)n1`, -15% (inactive); for `O=[N+]([O-])c1ccc(N2CCOCC2)cc1SCc1ccco1`, 68.5% (active).
As for `COc1cc(C(=O)NCC(C)C)cc(OC)c1OC`, the inhibition was -10.5% (inactive).
For `COc1ccc2c(c1)CCc1c(C(=O)NCc3ccc(F)cc3)noc1-2` the value was 9.9% (inactive); for `COc1ccc(CNn2c(-c3cccs3)nc3ccccc3c2=O)cc1OC`, 8% (inactive).
For `CCOC(=O)c1c(C)oc2ccc(O)c(CN3CCCCC3)c12` the value was 6.2% (inactive); for `COCCn1c(C)cc(C(=O)COc2nc3ccccc3nc2C)c1C`, 8.5% (inactive).
For `CC(C)c1ccc(/C=N/NC(=O)c2cccc(Cl)c2)cc1`, the inhibition was -5.5% (inactive).
As for `CC1=C(C#N)c2nc(N)c(C#N)c(C)c2/C1=C\c1ccc(-c2ccccc2C(=O)O)o1`, the inhibition was 10.6% (inactive).
Next, `COc1ccc(CN=Cc2c(C(F)(F)F)[nH][nH]c2=O)cc1`: -0.7% (inactive); `CN1C(=O)NC(NC(=O)c2ccncc2)(C(F)(F)F)C1=O` (stereo unspecified): 4.6% (inactive); `CCC(C)c1ccc(O)c(N)c1` (stereo unspecified): 31.5% (inactive).
Next, `CCOc1ccccc1-c1nc(-c2ccc(NC(=O)Cc3ccc(OC)cc3)cc2)no1`: -5.8% (inactive); `COc1ccc(CCNC(=O)CSc2nc3ccccc3o2)cc1`: 1.3% (inactive).
Next, `Cc1cc(N/N=C/c2ccc(O)c(C)c2O)nc(-c2ccccc2O)n1`: 33.4% (inactive).
`C=CCn1c(NS(=O)(=O)c2ccccc2)c(S(=O)(=O)c2ccc(C)cc2)c2nc3ccccc3nc21`: the inhibition was 52.4% (active).
Next, `COc1ccc(C(CNC(=O)Cc2ccccc2F)N2CCCCC2)cc1` (stereo unspecified): -1.6% (inactive); `COc1ccccc1CC(=O)NCC(c1ccco1)N1CCCCC1` (stereo unspecified): 58.9% (active); `COc1ccc(-n2cc(CNCC3CCOCC3)c(-c3cccc(F)c3)n2)cc1`: 4.6% (inactive).
Next, `COc1ccc(-n2c(C)cc(/C=N/Nc3nnc(C)n3N)c2C)cc1`: -12.8% (inactive); `CC(=O)c1ccc(N2CCN(c3ccc(C(N)=O)cc3[N+](=O)[O-])CC2)cc1`: -10.4% (inactive); `C/C(=N\Nc1ccccn1)c1ccc(C(C)C)cc1`: 11.6% (inactive).
